# Source: patent publication US20230313203, “FLUOROARABINO NUCLEIC ACID (FANA) […] THAT BIND SARS-2 RECEPTOR BINDING DOMAIN AND BLOCK BINDING TO THE ACE2 […] RECEPTOR” (University of Maryland, College Park, published 2023)
# Results with a measured potency or affinity are listed apart.
# Biological target: SARS-CoV-2 spike receptor binding domain (Wuhan) (SARS-CoV-2, UniProt P0DTC2 P0DTC2:319-541)
# Experiment: inhibition
# Details: XNA; first 20 nt DNA, rest FANA (SEQ ID NO 3)
sequence,measurement,value
AAAAGGTAGTGCTGAATTCGUCGAACUAAUCCGAAUUGAUGGCAUAAAAAGCAUGUUUAGUUCGCUAUCCAGUUGGCCU,binding signal,~3 fold weaker
